# Assay results from PMC7862700, “An all-to-all approach to the identification of sequence-specific readers for epigenetic DNA modifications on cytosine”.
# Columns and labels:
# Test in all cases: DAPPL (digital affinity profiling via proximity ligation, sequencing); 10 mM Tris-HCl pH 7.5, 50 mM NaCl, 1 mM DTT, 4% glycerol, room temperature, 30 min; GST-TFs on glutathione beads, 16-mer random dsDNA library, 0.1% formaldehyde crosslink after washing; high values mean tight binding
# FLI1 = molecular target: T1, FLI1 (Homo sapiens, UniProt Q01543 1-452); details: protein: recombinant; tags: N-terminal GST; dsDNA, one strand shown
# T1 sequence: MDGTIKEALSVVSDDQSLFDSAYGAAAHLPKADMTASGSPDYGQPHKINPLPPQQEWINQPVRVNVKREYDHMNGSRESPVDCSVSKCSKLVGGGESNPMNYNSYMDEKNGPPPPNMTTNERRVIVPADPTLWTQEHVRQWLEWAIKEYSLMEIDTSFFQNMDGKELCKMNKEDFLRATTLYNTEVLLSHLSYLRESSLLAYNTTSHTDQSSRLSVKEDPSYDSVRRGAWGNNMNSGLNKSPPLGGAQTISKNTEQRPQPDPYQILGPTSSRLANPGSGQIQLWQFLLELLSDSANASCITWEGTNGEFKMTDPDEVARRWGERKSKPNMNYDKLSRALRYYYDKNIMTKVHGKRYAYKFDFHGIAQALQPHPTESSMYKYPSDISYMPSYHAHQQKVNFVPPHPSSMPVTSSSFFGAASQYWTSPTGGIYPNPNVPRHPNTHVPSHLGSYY
# Summary of the method: (§1)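 Pools were built from human transcription factors expressed in yeast as GST fusions, captured on glutathione beads and DNA-barcoded, along with a tag-only sample. Incubation with 200 nmole of a 16-mer random double-stranded DNA library lasted 30 min at room temperature in Tris/NaCl/DTT/glycerol buffer, and was followed by washing, 0.1% formaldehyde crosslinking, proximity ligation, PCR amplification and Illumina NextSeq500 sequencing. Binding signal is the quotient of each hexamer's read frequency for a factor and its frequency for the tag-only sample.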
# ELK1 = molecular target: T2, ELK1 (Homo sapiens, UniProt P19419 1-428); details: protein: recombinant; tags: N-terminal GST; dsDNA, one strand shown
# T2 sequence: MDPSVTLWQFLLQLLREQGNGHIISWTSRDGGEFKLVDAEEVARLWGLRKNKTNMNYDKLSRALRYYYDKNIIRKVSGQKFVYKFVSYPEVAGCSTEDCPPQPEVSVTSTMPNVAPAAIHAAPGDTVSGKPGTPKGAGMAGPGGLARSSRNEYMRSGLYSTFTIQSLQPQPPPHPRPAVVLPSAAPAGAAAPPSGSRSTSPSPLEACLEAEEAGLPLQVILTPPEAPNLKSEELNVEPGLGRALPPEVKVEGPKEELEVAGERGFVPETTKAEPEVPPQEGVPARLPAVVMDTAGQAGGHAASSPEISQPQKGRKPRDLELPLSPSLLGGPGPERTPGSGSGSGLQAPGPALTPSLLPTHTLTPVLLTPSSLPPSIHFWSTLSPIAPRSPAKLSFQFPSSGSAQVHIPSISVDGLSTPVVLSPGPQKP
# Summary of the method: as §1
# GABPA = molecular target: T3, GABPA (Homo sapiens, UniProt Q06546 1-454); details: protein: recombinant; tags: N-terminal GST; dsDNA, one strand shown
# T3 sequence: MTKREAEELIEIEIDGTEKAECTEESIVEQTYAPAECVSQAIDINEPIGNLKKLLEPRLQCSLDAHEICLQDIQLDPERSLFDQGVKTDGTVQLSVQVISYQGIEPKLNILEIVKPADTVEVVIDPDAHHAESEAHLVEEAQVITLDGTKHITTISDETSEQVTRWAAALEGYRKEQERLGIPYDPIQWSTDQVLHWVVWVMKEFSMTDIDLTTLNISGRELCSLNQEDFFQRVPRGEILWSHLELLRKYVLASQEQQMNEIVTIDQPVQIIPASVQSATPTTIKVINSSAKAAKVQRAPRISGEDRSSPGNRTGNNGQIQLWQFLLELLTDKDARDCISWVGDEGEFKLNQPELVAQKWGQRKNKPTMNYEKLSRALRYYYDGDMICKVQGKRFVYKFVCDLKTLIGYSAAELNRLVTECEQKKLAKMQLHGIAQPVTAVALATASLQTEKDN
# Summary of the method: as §1
# ERG = molecular target: T4, ERG (Homo sapiens, UniProt P11308 1-479); details: protein: recombinant; tags: N-terminal GST; dsDNA, one strand shown
# T4 sequence: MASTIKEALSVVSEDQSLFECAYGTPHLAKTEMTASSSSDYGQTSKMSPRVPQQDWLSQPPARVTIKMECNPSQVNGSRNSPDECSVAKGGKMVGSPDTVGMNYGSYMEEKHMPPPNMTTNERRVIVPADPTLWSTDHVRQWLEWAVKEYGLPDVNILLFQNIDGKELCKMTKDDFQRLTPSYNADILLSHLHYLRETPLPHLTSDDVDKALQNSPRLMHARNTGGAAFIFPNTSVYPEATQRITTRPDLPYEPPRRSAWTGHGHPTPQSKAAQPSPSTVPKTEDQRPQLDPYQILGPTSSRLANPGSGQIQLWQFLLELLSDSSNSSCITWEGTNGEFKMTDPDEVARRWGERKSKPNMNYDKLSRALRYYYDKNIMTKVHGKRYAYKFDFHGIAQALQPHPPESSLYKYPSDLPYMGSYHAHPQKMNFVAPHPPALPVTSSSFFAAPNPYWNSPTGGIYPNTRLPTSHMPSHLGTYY
# Summary of the method: as §1
# ELF1 = ELF1 (Homo sapiens, UniProt P32519 1-619); details: protein: recombinant; tags: N-terminal GST; dsDNA, one strand shown
# Summary of the method: as §1
# EHF = molecular target: T5, EHF (Homo sapiens, UniProt Q9NZC4 1-300); details: protein: recombinant; tags: N-terminal GST; dsDNA, one strand shown
# T5 sequence: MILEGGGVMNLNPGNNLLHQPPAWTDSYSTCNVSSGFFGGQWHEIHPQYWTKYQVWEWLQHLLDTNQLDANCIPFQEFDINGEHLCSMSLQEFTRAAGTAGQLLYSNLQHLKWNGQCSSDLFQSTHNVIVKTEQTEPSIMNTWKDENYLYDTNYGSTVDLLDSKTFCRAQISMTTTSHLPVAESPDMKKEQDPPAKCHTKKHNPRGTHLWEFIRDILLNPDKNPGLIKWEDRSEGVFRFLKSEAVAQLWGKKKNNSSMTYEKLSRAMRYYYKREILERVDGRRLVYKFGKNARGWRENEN
# Summary of the method: as §1
# SPI1 = SPI1 (Homo sapiens, UniProt P17947 1-270); details: protein: recombinant; tags: N-terminal GST; dsDNA, one strand shown
# Summary of the method: as §1
# SPIB = SPIB (Homo sapiens, UniProt Q01892 1-262); details: protein: recombinant; tags: N-terminal GST; dsDNA, one strand shown
# Summary of the method: as §1
# ELK3 = molecular target: T6, ELK3 (Homo sapiens, UniProt P41970 1-407); details: protein: recombinant; tags: N-terminal GST; dsDNA, one strand shown
# T6 sequence: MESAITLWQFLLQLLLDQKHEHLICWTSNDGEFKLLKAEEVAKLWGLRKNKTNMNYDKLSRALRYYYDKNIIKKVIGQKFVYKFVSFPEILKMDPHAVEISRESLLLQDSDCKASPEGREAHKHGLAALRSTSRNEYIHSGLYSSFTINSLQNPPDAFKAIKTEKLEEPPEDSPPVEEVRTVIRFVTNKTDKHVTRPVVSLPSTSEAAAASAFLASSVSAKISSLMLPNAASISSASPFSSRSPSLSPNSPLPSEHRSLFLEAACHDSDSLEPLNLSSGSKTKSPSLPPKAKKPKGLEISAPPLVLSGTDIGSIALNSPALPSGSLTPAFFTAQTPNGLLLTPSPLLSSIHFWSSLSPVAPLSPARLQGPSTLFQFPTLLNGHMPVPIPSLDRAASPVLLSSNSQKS
# Summary of the method: as §1
# FEV = molecular target: T7, FEV (Homo sapiens, UniProt Q99581 1-238); details: protein: recombinant; tags: N-terminal GST; dsDNA, one strand shown
# T7 sequence: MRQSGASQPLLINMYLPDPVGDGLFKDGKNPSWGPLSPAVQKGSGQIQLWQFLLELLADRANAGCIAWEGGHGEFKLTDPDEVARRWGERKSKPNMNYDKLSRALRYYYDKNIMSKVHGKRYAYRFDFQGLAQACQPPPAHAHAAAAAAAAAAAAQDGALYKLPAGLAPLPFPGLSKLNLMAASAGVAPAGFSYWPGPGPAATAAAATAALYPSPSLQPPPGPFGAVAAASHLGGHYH
# Summary of the method: as §1
# ETV5 = ETV5 (Homo sapiens, UniProt P41161 1-510); details: protein: recombinant; tags: N-terminal GST; dsDNA, one strand shown
# Summary of the method: as §1
# HSF1 = HSF1 (Homo sapiens, UniProt Q00613 1-529); details: protein: recombinant; tags: N-terminal GST; chain copies: 3; dsDNA, one strand shown
# Summary of the method: as §1
# SPIC = molecular target: T8, SPIC (Homo sapiens, UniProt Q8N5J4 1-248); details: protein: recombinant; tags: N-terminal GST; dsDNA, one strand shown
# T8 sequence: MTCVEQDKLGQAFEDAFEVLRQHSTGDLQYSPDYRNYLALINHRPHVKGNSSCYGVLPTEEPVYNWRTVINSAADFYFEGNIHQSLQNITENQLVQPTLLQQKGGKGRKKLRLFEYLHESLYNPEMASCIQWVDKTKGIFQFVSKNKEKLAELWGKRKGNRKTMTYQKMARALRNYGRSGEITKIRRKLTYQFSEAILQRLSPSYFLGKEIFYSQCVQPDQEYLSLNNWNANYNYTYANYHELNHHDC
# Summary of the method: as §1
# ELF4 = ELF4 (Homo sapiens, UniProt Q99607 1-663); details: protein: recombinant; tags: N-terminal GST; dsDNA, one strand shown
# Summary of the method: as §1
# ELK4 = molecular target: T9, ELK4 (Homo sapiens, UniProt P28324-2 1-405); details: protein: recombinant; tags: N-terminal GST; dsDNA, one strand shown
# T9 sequence: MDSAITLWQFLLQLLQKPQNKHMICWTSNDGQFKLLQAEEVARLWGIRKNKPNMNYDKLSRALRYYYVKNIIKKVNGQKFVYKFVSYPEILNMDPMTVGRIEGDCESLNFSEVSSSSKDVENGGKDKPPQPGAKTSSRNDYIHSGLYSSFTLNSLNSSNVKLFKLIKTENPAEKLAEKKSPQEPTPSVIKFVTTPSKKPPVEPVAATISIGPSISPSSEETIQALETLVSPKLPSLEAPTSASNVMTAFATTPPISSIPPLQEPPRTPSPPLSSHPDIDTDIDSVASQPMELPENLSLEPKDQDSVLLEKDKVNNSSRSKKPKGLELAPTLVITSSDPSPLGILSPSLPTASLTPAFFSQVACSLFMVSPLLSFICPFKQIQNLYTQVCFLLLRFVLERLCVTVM
# Summary of the method: as §1
# ETV2 = molecular target: T10, ETV2 (Homo sapiens, UniProt O00321 1-342); details: protein: recombinant; tags: N-terminal GST; dsDNA, one strand shown
# T10 sequence: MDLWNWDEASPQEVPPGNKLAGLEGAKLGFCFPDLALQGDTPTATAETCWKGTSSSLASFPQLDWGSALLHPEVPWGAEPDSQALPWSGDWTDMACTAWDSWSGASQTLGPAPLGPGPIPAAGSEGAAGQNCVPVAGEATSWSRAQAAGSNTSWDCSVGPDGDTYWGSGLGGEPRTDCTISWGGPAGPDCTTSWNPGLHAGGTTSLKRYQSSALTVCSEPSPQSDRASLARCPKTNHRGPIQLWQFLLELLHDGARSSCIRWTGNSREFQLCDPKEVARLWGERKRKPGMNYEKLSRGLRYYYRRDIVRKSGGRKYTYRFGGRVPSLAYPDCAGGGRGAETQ
# Summary of the method: as §1
# ELF3 = molecular target: T11, ELF3 (Homo sapiens, UniProt P78545 1-371); details: protein: recombinant; tags: N-terminal GST; dsDNA, one strand shown
# T11 sequence: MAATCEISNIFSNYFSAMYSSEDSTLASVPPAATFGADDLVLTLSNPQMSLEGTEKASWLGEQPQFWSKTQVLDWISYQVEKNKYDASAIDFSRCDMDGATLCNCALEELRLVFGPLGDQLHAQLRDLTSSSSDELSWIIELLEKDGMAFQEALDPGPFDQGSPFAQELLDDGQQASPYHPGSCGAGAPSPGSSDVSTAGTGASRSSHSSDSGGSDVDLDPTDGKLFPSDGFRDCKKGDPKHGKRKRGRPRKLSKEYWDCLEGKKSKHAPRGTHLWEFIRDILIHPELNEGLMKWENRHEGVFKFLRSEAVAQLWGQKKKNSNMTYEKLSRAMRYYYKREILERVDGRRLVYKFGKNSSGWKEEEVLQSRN
# Summary of the method: as §1
# CRX = CRX (Homo sapiens, UniProt O43186 1-299); details: protein: recombinant; tags: N-terminal GST; dsDNA, one strand shown
# Summary of the method: as §1
# ETV1 = ETV1 (Homo sapiens, UniProt P50549 1-477); details: protein: recombinant; tags: N-terminal GST; dsDNA, one strand shown
# Summary of the method: as §1
# Chain of ETV1 (P50549 whole entry): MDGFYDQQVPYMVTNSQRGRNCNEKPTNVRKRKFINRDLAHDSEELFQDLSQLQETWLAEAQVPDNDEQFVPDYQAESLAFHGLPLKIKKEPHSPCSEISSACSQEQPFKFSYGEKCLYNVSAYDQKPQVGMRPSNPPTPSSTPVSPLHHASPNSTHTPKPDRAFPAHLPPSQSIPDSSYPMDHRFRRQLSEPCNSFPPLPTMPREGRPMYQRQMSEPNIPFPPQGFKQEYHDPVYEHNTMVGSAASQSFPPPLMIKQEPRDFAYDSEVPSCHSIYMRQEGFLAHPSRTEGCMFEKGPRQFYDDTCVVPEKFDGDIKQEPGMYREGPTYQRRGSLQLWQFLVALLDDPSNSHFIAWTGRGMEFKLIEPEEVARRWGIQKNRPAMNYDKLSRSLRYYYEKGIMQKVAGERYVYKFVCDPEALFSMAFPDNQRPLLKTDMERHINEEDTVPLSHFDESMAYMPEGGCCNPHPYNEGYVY
# Chain of HSF1 (Q00613 whole entry): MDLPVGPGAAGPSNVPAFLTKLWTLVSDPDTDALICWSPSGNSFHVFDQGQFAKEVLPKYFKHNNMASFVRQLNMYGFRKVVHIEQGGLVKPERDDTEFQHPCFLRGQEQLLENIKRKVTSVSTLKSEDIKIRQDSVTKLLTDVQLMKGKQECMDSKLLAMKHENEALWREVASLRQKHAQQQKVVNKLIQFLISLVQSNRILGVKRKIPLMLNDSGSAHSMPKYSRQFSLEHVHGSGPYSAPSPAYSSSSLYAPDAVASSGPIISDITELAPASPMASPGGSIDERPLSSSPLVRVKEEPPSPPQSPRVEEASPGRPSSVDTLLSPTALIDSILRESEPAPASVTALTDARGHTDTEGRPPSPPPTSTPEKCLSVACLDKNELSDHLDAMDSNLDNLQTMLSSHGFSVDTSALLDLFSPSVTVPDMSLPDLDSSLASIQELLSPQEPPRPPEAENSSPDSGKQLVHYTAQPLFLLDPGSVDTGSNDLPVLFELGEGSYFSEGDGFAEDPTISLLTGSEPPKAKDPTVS
# Chain of ETV5 (P41161 whole entry): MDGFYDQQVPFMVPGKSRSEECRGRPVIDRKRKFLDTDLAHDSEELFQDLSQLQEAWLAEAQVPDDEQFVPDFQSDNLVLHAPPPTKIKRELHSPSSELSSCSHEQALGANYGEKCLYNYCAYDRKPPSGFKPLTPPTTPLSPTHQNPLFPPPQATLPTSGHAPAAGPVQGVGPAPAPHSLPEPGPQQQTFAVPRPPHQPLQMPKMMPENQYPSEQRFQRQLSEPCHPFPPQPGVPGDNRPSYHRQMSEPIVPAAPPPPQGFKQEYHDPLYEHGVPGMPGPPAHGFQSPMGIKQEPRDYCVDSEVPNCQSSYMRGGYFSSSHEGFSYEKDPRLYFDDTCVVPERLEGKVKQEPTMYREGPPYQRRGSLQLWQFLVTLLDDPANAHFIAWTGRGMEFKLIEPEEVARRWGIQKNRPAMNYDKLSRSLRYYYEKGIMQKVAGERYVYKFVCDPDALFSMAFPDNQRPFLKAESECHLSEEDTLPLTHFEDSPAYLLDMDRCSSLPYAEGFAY
# Chain of CRX (O43186 whole entry): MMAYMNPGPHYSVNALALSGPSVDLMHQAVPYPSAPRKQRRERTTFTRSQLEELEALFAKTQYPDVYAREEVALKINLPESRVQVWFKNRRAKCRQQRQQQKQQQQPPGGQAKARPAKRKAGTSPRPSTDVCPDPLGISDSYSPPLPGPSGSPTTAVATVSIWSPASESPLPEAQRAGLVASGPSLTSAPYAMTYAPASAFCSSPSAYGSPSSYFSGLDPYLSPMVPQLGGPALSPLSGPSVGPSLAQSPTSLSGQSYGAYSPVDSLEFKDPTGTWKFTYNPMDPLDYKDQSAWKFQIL
# Chain of SPIB (Q01892 whole entry): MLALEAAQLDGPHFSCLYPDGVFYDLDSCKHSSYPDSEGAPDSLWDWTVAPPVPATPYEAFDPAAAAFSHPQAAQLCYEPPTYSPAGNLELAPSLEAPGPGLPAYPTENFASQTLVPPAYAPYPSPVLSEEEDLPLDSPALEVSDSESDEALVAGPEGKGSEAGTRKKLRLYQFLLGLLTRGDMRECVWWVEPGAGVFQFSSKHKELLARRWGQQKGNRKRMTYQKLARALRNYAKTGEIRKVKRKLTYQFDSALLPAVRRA
# Chain of ELF1 (P32519 whole entry): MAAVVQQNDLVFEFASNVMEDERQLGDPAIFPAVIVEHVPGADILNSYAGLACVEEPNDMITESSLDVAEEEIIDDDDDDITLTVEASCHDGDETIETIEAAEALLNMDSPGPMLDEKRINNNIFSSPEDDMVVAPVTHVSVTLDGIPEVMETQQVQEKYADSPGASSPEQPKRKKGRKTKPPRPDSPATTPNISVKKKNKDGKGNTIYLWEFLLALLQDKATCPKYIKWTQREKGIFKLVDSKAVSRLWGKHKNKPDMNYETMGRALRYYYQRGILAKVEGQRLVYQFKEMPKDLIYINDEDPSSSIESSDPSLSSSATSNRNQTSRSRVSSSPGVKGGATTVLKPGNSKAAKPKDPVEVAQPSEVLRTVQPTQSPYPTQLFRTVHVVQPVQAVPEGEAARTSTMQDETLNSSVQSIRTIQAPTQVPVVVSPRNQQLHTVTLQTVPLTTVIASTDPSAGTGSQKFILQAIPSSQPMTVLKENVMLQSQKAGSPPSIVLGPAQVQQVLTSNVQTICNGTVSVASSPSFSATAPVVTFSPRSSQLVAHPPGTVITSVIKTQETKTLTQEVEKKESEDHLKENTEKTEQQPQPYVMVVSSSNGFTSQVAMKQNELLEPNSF
# Chain of ELF4 (Q99607 whole entry): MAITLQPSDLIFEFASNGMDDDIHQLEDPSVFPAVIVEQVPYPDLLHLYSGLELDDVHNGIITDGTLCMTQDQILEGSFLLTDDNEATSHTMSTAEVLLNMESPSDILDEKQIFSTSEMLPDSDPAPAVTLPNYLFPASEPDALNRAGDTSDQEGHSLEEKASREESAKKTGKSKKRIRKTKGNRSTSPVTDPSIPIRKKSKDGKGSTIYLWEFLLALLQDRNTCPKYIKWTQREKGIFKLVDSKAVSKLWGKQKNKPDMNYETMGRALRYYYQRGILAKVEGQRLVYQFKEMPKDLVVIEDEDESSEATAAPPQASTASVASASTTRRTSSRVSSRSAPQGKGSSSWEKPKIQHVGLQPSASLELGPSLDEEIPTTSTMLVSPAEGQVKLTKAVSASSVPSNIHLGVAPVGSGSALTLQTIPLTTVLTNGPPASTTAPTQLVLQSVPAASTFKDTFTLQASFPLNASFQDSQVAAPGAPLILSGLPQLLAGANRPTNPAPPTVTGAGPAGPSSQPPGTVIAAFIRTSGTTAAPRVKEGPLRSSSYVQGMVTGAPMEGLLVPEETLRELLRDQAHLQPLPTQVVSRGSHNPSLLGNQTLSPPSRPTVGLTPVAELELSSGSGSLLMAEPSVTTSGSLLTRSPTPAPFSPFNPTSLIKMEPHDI
sequence,measurement,setting,value
TCTACG,binding signal,FLI1,"1.37 fold enrichment (6-mer frequency, TF over GST control)"
same,binding signal,ELK1,"1.4 fold enrichment (6-mer frequency, TF over GST control)"
same,binding signal,GABPA,"1.3 fold enrichment (6-mer frequency, TF over GST control)"
same,binding signal,ERG,"1.32 fold enrichment (6-mer frequency, TF over GST control)"
same,binding signal,ELF1,"1.38 fold enrichment (6-mer frequency, TF over GST control)"
same,binding signal,EHF,"1.32 fold enrichment (6-mer frequency, TF over GST control)"
same,binding signal,SPI1,"1.49 fold enrichment (6-mer frequency, TF over GST control)"
same,binding signal,SPIB,"1.44 fold enrichment (6-mer frequency, TF over GST control)"
same,binding signal,ELK3,"1.28 fold enrichment (6-mer frequency, TF over GST control)"
same,binding signal,FEV,"1.52 fold enrichment (6-mer frequency, TF over GST control)"
same,binding signal,ETV5,"1.3 fold enrichment (6-mer frequency, TF over GST control)"
same,binding signal,HSF1,"1.49 fold enrichment (6-mer frequency, TF over GST control)"
same,binding signal,SPIC,"1.3 fold enrichment (6-mer frequency, TF over GST control)"
same,binding signal,ELF4,"1.37 fold enrichment (6-mer frequency, TF over GST control)"
same,binding signal,ELK4,"1.36 fold enrichment (6-mer frequency, TF over GST control)"
same,binding signal,ETV2,"1.38 fold enrichment (6-mer frequency, TF over GST control)"
same,binding signal,ELF3,"1.5 fold enrichment (6-mer frequency, TF over GST control)"
same,binding signal,CRX,"1.44 fold enrichment (6-mer frequency, TF over GST control)"
same,binding signal,ETV1,"1.44 fold enrichment (6-mer frequency, TF over GST control)"
